Data reported in PubChem BioAssay (EPA / NIEHS).
Calls of active or inactive are those of the source. The calls were made as follows: active = hit-call score of the fitted dose curve at least 0.9, where 1 is the maximum; inactive = score below 0.9.

Assays:
[1] = read-out: Thrombomodulin, THBD (gene 7056); assay: BSK_CASM3C_Thrombomodulin: BioMAP Diversity Plus: CASM3C Assay for Thrombomodulin Biomarker Activity (AID 2283051); conditions: primary human coronary artery smooth muscle cells; actives raise or lower the signal;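 also: thrombomodulin protein level measured by ELISA 24 h after dosing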
[2] = read-out: Tissue Factor, F3 (gene 2152); assay: BSK_CASM3C_TissueFactor: BioMAP Diversity Plus: CASM3C Assay for Tissue Factor Biomarker Activity (AID 2283052); conditions: primary human coronary artery smooth muscle cells; actives raise or lower the signal;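 also: cell surface tissue factor protein level read by ELISA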
[3] = read-out: Interferon-gamma inducible Protein 10 (IP10), CXCL10 (gene 3627); assay: BSK_hDFCGF_IP10: BioMAP Diversity Plus: hDFCGF Assay for Interferon-gamma inducible Protein 10 (IP10) Biomarker Activity (AID 2283053); conditions: primary human foreskin fibroblasts; actives raise or lower the signal
Summary of the method: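 ELISA read-out of IP-10 (CXCL10) from primary human skin fibroblasts, 24 h after compound addition. Gain or loss of signal versus DMSO baseline, bidirectional curve fitting.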

[4] = read-out: Urokinase-type plasminogen activator receptor (uPAR), PLAUR (gene 5329); assay: BSK_CASM3C_uPAR: BioMAP Diversity Plus: CASM3C Assay for Urokinase-type plasminogen activator receptor (uPAR) Biomarker Activity (AID 2283054); conditions: primary human coronary artery smooth muscle cells; actives raise or lower the signal;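 also: cell-surface uPAR protein level quantified by ELISA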
[5] = read-out: Vascular cell adhesion molecule 1 (VCAM1), VCAM1 (gene 7412); assay: BSK_CASM3C_VCAM1: BioMAP Diversity Plus: CASM3C Assay for Vascular cell adhesion molecule 1 (VCAM1) Biomarker Activity (AID 2283055); conditions: primary human coronary artery smooth muscle cells; actives raise or lower the signal;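 also: VCAM-1 protein level quantified by ELISA on the cells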
[6] = read-out: Collagen III, COL3A1 (gene 1281); assay: BSK_hDFCGF_CollagenIII: BioMAP Diversity Plus: hDFCGF Assay for Collagen III Biomarker Activity (AID 2283056); conditions: primary human foreskin fibroblasts; actives raise or lower the signal
Summary of the method: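 ELISA readout of Collagen III in human dermal (foreskin) fibroblasts, taken 24 h post-treatment. Gain or loss relative to DMSO vehicle fitted in both directions.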

[7] = read-out: Epidermal growth factor receptor (EGFR), EGFR (gene 1956); assay: BSK_hDFCGF_EGFR: BioMAP Diversity Plus: hDFCGF Assay for Epidermal growth factor receptor (EGFR) Biomarker Activity (AID 2283057); conditions: primary human foreskin fibroblasts; actives raise or lower the signal
Summary of the method: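 ELISA readout of EGFR on human dermal fibroblasts (primary foreskin cells), 24 h post-dosing; bidirectional curve fit vs DMSO baseline, gain or loss of signal scored.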

[8] = read-out: Interleukin-8 (IL8), CXCL8 (gene 3576); assay: BSK_hDFCGF_IL8: BioMAP Diversity Plus: hDFCGF Assay for Interleukin-8 (IL8) Biomarker Activity (AID 2283058); conditions: primary human foreskin fibroblasts; actives raise or lower the signal
Summary of the method: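 IL-8 levels read by ELISA at 24 hours after dosing human skin fibroblast cultures. Parallel SRB staining assessed overt cytotoxicity, and gain or loss of signal was fitted against DMSO control.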

[9] = BSK_hDFCGF_Proliferation: Cell Proliferation Assessment in the BioMAP Diversity Plus: hDFCGF Assay (AID 2283059); conditions: primary human foreskin fibroblasts;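 also: curves fitted for both rise and fall of signal versus DMSO baseline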
Summary of the method: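 Total protein read at 560 nm after 0.1% SRB staining of TCA-fixed human skin fibroblasts, […]. Activity is fitted in both directions relative to DMSO as baseline.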

[10] = read-out: Macrophage colony-stimulating factor (MCSF), CSF1 (gene 1435); assay: BSK_hDFCGF_MCSF: BioMAP Diversity Plus: hDFCGF Assay for Macrophage colony-stimulating factor (MCSF) Biomarker Activity (AID 2283060); conditions: primary human foreskin fibroblasts; actives raise or lower the signal
Summary of the method: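 M-CSF levels read by ELISA at 24 h post-dosing in human skin fibroblasts. Parallel cultures stained with SRB assessed cytotoxicity at the same time point; response fitted in both directions against the DMSO baseline.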

[11] = read-out: TIMP metallopeptidase inhibitor 1 (TIMP1), TIMP1 (gene 7076); assay: BSK_hDFCGF_TIMP1: BioMAP Diversity Plus: hDFCGF Assay for TIMP metallopeptidase inhibitor 1 (TIMP1) Biomarker Activity (AID 2283062); conditions: primary human foreskin fibroblasts; actives raise or lower the signal
Summary of the method: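 TIMP-1 measured by ELISA 24 h after chemical dosing of primary human skin fibroblasts, with gain or loss fitted relative to DMSO. Parallel SRB staining (560 nm) monitored overt cytotoxicity.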

[12] = read-out: Matrix Metallopeptidase 1 (MMP1), MMP1 (gene 4312); assay: BSK_hDFCGF_MMP1: BioMAP Diversity Plus: hDFCGF Assay for Matrix Metallopeptidase 1 (MMP1) Biomarker Activity (AID 2283064); conditions: primary human foreskin fibroblasts; actives raise or lower the signal
Summary of the method: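 ELISA read-out of MMP1 from human foreskin fibroblasts (primary skin cells), 24 h post-dose. Gain or loss of signal was fitted bidirectionally versus DMSO negative control; cytotoxicity was checked by SRB in parallel cultures.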

[13] = read-out: Vascular cell adhesion molecule 1 (VCAM1), VCAM1 (gene 7412); assay: BSK_hDFCGF_VCAM1: BioMAP Diversity Plus: hDFCGF Assay for Vascular cell adhesion molecule 1 (VCAM1) Biomarker Activity (AID 2283065); conditions: primary human foreskin fibroblasts; actives raise or lower the signal;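 as to AC50: VCAM-1 protein level quantified by ELISA after 24 h chemical exposure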
Summary of the method: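 ELISA readout of VCAM-1 on human dermal fibroblast primary cultures, 24 h after chemical exposure. Gain or loss of signal fitted in both directions against DMSO baseline.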

[14] = read-out: Plasminogen activator inhibitor-1 (PAI1), SERPINE1 (gene 5054); assay: BSK_hDFCGF_PAI1: BioMAP Diversity Plus: hDFCGF Assay for Plasminogen activator inhibitor-1 (PAI1) Biomarker Activity (AID 2283066); conditions: primary human foreskin fibroblasts; actives raise or lower the signal
Summary of the method: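 ELISA readout of PAI-1 from primary human skin fibroblast cultures, 24 h after compound addition. Gain or loss of signal was fitted bidirectionally against DMSO baseline.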

[15] = read-out: Intercellular Adhesion Molecule 1 (ICAM1), ICAM1 (gene 3383); assay: BSK_KF3CT_ICAM1: BioMAP Diversity Plus: KF3CT Assay for Intercellular Adhesion Molecule 1 (ICAM1) Biomarker Activity (AID 2283067); conditions: primary human keratinocytes with fibroblasts; actives raise or lower the signal
Summary of the method: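 Cell-surface ICAM-1 was measured by ELISA 24 h after dosing primary human skin keratinocytes co-cultured with fibroblasts. Parallel SRB staining tracked overt cytotoxicity. Gain or loss of signal was fitted relative to DMSO.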

[16] = read-out: Interferon-gamma inducible Protein 10 (IP10), CXCL10 (gene 3627); assay: BSK_KF3CT_IP10: BioMAP Diversity Plus: KF3CT Assay for Interferon-gamma inducible Protein 10 (IP10) Biomarker Activity (AID 2283068); conditions: primary human keratinocytes with fibroblasts; actives raise or lower the signal
Summary of the method: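 Human keratinocyte plus foreskin fibroblast primary co-culture exposed to test chemical for 24 h; IP-10 measured by ELISA. Concentration-response fitted bidirectionally against DMSO control as baseline.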

[17] = BSK_KF3CT_SRB: Viability Assessment in the BioMAP Diversity Plus: KF3CT Assay (AID 2283069); conditions: primary human keratinocytes with fibroblasts;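 also: total protein by sulforhodamine B staining as a cytotoxicity measure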
Summary of the method: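 SRB read-out at 560 nm (0.1% stain, TCA-fixed cells) gauges overt cytotoxicity in a human skin keratinocyte–fibroblast co-culture 24 h post-dosing. Signal change was fitted bidirectionally relative to DMSO control.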

[18] = read-out: Interleukin-1 alpha (IL1a), IL1A (gene 3552); assay: BSK_KF3CT_IL1a: BioMAP Diversity Plus: KF3CT Assay for Interleukin-1 alpha (IL1a) Biomarker Activity (AID 2283070); conditions: primary human keratinocytes with fibroblasts; actives raise or lower the signal
Summary of the method: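 Primary skin co-culture (keratinocytes, foreskin fibroblasts), 24 h exposure; ELISA for IL-1a; bidirectional curve fit vs DMSO.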

Measured: AC50

CC1(c2ccc(Oc3ccccc3)cc2)OC(=O)N(Nc2ccccc2)C1=O (configuration not stated)
active: [4] 5.52 µM | [5] 18 µM
inactive: all other assays above

CC(C)N(C(=O)COc1nnc(C(F)(F)F)s1)c1ccc(F)cc1
active: [3] 22.9 µM | [9] 15.9 µM | [10] 28.9 µM | [12] 17.7 µM | [13] 8.54 µM | [16] 30.8 µM
inactive: all other assays above

C#CCN1C(=O)COc2cc(F)c(N3C(=O)C4=C(CCCC4)C3=O)cc21
inactive: all assays above

CCOc1nc(NC)nc(NC(=O)NS(=O)(=O)c2ccccc2C(=O)OC)n1
active: [3] 26.5 µM | [11] 25.5 µM | [12] 20 µM | [14] 5.36 µM | [16] 20 µM
inactive: all other assays above
